{"source": "paper PMC4336329", "about": "(PLoS ONE, 2015)", "note": "Screen size: about 310,000 compounds; about 14,000 (4.5%) showed an effect of 50% or more. The effect is printed as a negative number. The full list was thinned out, with strong results kept by preference.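 Further: peak tail current of the secondary pulse compared with the same well before compound.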"}
{"target": "human ether-à-go-go-related gene (hERG) potassium channel (human, UniProt Q12809)", "sequence (Q12809 whole entry, looked up)": "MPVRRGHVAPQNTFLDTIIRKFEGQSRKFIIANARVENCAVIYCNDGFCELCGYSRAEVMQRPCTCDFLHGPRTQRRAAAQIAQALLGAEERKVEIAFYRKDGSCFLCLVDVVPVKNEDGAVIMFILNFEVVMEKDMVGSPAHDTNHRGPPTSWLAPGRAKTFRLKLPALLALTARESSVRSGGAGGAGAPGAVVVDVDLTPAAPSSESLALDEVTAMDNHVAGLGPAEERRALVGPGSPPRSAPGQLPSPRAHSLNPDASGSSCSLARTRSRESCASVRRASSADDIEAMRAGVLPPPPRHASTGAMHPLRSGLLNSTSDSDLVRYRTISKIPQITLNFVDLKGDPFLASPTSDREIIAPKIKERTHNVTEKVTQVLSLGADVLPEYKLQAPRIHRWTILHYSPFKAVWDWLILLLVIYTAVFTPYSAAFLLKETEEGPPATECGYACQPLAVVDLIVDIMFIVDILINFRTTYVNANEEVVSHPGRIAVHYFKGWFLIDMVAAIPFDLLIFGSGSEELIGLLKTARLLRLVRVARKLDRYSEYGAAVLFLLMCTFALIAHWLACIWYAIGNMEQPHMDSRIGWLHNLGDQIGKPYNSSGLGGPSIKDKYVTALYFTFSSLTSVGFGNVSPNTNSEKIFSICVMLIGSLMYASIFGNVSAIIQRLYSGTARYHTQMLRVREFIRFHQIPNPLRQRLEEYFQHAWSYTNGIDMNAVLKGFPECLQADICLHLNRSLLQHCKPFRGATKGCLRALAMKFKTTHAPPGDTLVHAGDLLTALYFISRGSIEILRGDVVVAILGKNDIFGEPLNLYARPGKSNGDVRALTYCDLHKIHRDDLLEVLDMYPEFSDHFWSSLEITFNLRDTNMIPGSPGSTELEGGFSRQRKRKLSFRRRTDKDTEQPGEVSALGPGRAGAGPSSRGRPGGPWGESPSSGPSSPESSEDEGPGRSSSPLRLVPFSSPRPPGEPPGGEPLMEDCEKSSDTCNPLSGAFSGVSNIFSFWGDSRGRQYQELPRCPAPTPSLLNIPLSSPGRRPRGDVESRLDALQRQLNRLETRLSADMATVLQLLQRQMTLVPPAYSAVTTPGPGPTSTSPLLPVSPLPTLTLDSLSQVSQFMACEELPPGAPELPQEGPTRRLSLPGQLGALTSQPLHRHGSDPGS", "assay": "primary screen, population patch clamp on CHO cells stably expressing hERG; higher = less effect of the substance", "units": {"hERG current change (%, negative = inhibition) at 10uM": "%"}}
{"smiles": "Brc1ccc(-c2c[n+]3c(n2-c2ccccc2)SCC3)cc1.[Br-]", "hERG current change (%, negative = inhibition) at 10uM": -49.4}
{"smiles": "CC1CCCN(C(=O)C(=O)Nc2ccc3nc4n(c(=O)c3c2)CCCCC4)C1", "note": "(centres unmarked)", "hERG current change (%, negative = inhibition) at 10uM": -17.8}
{"smiles": "Cn1c(=O)[nH]c(=O)c2c1nc(CN(Cc1ccccc1)Cc1ccccc1)n2CCN1CCOCC1", "hERG current change (%, negative = inhibition) at 10uM": -16.6}
{"smiles": "CN1C[C@@H]2C(c3ccc(Cl)nc3)C3(c4ccc(C#N)cc4)CC2(C3)[C@H]1c1ccccc1", "note": "(some centres unmarked)", "hERG current change (%, negative = inhibition) at 10uM": -54.9}
{"smiles": "CCN(CC)S(=O)(=O)c1ccc(N2CCOCC2)c(NC(=O)c2ccccc2)c1", "hERG current change (%, negative = inhibition) at 10uM": -25.6}
{"smiles": "CC(C)CC(=O)Nc1ccccc1-c1nnn(CC(=O)N2CCOCC2)n1", "hERG current change (%, negative = inhibition) at 10uM": -2.78}
{"smiles": "CCOC(=O)Nc1sc(C(=O)N(C)C)c(C)c1C(=O)OCC", "hERG current change (%, negative = inhibition) at 10uM": 5.73}
{"smiles": "CCC(=O)N1CCN(c2nc(C)nc3sc(C)c(C)c23)CC1", "hERG current change (%, negative = inhibition) at 10uM": -62}
{"smiles": "CCC(C(=O)NC1CCCCCC1)n1nc(C)c2c(C)n(-c3ccccc3)nc2c1=O", "note": "(centres unmarked)", "hERG current change (%, negative = inhibition) at 10uM": -23.4}
{"smiles": "CS(=O)(=O)N1CCN(c2ccc(NC(=O)CSc3ccc(Cl)cc3)cc2)CC1", "hERG current change (%, negative = inhibition) at 10uM": -0.247}
{"smiles": "Cc1nn(C(C)C(=O)NCCCN2CCCCC2C)c(=O)c2c1sc1ccccc12", "note": "(centres unmarked)", "hERG current change (%, negative = inhibition) at 10uM": -5.22}
{"smiles": "CCOC(=O)c1c(NC(=O)CSc2nnc(Cc3ccccc3)o2)sc(C(C)=O)c1C", "hERG current change (%, negative = inhibition) at 10uM": -64.8}
{"smiles": "Cc1ccc(NC(=O)c2cc([N+](=O)[O-])ccc2N2CCOCC2)cc1S(=O)(=O)N1CCOCC1", "hERG current change (%, negative = inhibition) at 10uM": -46}
{"smiles": "CN1CCN(C(=O)N2c3ccccc3CCc3ccccc32)CC1", "hERG current change (%, negative = inhibition) at 10uM": 11.9}
{"smiles": "O=C(O)/C(=C\\c1c(C(=O)O)[nH]c2cc(Cl)cc(Cl)c12)c1ccccc1", "hERG current change (%, negative = inhibition) at 10uM": 13.3}
{"smiles": "CNC(=O)c1c(NC(=O)c2ccco2)sc(C)c1C", "hERG current change (%, negative = inhibition) at 10uM": 1.42}
{"smiles": "CC(C)N1CCc2c(sc(NC(=O)C3CCCCC3)c2C(N)=O)C1.Cl", "hERG current change (%, negative = inhibition) at 10uM": -21.7}
{"smiles": "CCN1CCN(c2cc(C)c3cc(NC(=O)c4cccs4)ccc3n2)CC1", "hERG current change (%, negative = inhibition) at 10uM": -55.1}
{"smiles": "Cc1ccc(OCCn2c(=O)cnc3ccccc32)cc1", "hERG current change (%, negative = inhibition) at 10uM": -9.95}
{"smiles": "COc1ccc(-n2c(C)cc(C(=O)COC(=O)c3cc(NC(=O)c4cccs4)c(OC)c(OC)c3)c2C)cc1", "hERG current change (%, negative = inhibition) at 10uM": 6.03}
{"smiles": "O=C(CCc1nc2ccccc2c(=O)[nH]1)NNC(=O)COc1ccc(Br)cc1", "hERG current change (%, negative = inhibition) at 10uM": 6.48}
{"smiles": "CCOC(=O)CSc1nc2ccccc2c(=O)n1CC", "hERG current change (%, negative = inhibition) at 10uM": -14.6}
{"smiles": "O=C(Nc1ccccc1N1CCN(C(=O)c2ccccc2)CC1)c1ccco1", "hERG current change (%, negative = inhibition) at 10uM": -74.2}
{"smiles": "Clc1ccc(SCCOCCN2CCCCC2)cc1.O=C(O)C(=O)O", "hERG current change (%, negative = inhibition) at 10uM": -82}
{"smiles": "COc1cnc(SC)nc1Nc1ccc(C#N)cc1", "hERG current change (%, negative = inhibition) at 10uM": -66.8}
{"smiles": "O=C(c1ccc(-n2cncn2)c([N+](=O)[O-])c1)N1CCN(S(=O)(=O)c2c(F)cccc2F)CC1", "hERG current change (%, negative = inhibition) at 10uM": -56.8}
{"smiles": "O=C(/C=C/c1ccco1)NCCCN1CCN(CCCNC(=O)/C=C/c2ccco2)CC1", "hERG current change (%, negative = inhibition) at 10uM": -43.5}
{"smiles": "CCN1CCN(Cc2nc3c(c(=O)[nH]c(=O)n3C)n2Cc2ccccc2Cl)CC1", "hERG current change (%, negative = inhibition) at 10uM": 14.8}
{"smiles": "COc1ccc(C(=O)C[n+]2cc(Br)cc3ccccc32)cc1[N+](=O)[O-].[Br-]", "hERG current change (%, negative = inhibition) at 10uM": -66.3}
{"smiles": "CC1CC(C)CN(C(=O)Cn2c(=O)oc3cc(S(=O)(=O)N4CCCC4)ccc32)C1", "note": "(centres unmarked)", "hERG current change (%, negative = inhibition) at 10uM": -3.39}
{"smiles": "COc1ccc(Nc2nc(N3CCCCC3)c3ccccc3n2)cc1", "hERG current change (%, negative = inhibition) at 10uM": -32.9}
{"smiles": "COc1ccc(C(=O)C(Sc2nnc(C)c(=O)[nH]2)c2ccc(OC)cc2)cc1", "note": "(centres unmarked)", "hERG current change (%, negative = inhibition) at 10uM": -12.3}
{"smiles": "CSCCC(NS(=O)(=O)c1ccc(Cl)cc1)C(=O)OCc1c(Cl)cccc1Cl", "note": "(centres unmarked)", "hERG current change (%, negative = inhibition) at 10uM": 6.45}
{"smiles": "O=C(O)c1cccc2c1C(=O)c1cc(Br)ccc1S2(=O)=O", "hERG current change (%, negative = inhibition) at 10uM": 20.2}
{"smiles": "O=C(c1ccccc1)N1CCN(c2ncccn2)CC1", "hERG current change (%, negative = inhibition) at 10uM": 17.6}
{"smiles": "COc1cc(Br)c(C2C(C#N)=C(N)Oc3n[nH]c(-c4cccnc4)c32)cc1OC", "note": "(centres unmarked)", "hERG current change (%, negative = inhibition) at 10uM": 6.8}
{"smiles": "O=C1N(CCCCN2C(=O)C3(OCCO3)c3ccccc32)c2ccccc2C12OCCO2", "hERG current change (%, negative = inhibition) at 10uM": 6.9}
{"smiles": "COc1cc2c(cc1OC)C(CC(=O)O)N(C(=O)CC1CCCC1)CC2", "note": "(centres unmarked)", "hERG current change (%, negative = inhibition) at 10uM": 20.6}
{"smiles": "Cc1ccc(C(=O)NC2CC3CCCC(C2)N3Cc2ccccc2)cc1", "note": "(centres unmarked)", "hERG current change (%, negative = inhibition) at 10uM": -40.4}
{"smiles": "COCCn1c(SCC(=O)Nc2cccc(C)n2)nnc1-c1ccco1", "hERG current change (%, negative = inhibition) at 10uM": -11.5}
{"smiles": "Cc1ccc(S(=O)(=O)N(C)C)cc1NC(=O)CSc1nnnn1-c1ccc(O)cc1", "hERG current change (%, negative = inhibition) at 10uM": -20.9}
{"smiles": "COc1cc(NC(=O)C2CCN(c3cnccn3)CC2)cc(OC)c1OC", "hERG current change (%, negative = inhibition) at 10uM": 19.5}
{"smiles": "O=C(Nc1cccnc1)c1cc([N+](=O)[O-])ccc1Cl", "hERG current change (%, negative = inhibition) at 10uM": -0.51}
{"smiles": "Cc1ccc(C2C(=O)N(C3CCCC3)CC(=O)N2C2CCCCC2)cc1", "note": "(centres unmarked)", "hERG current change (%, negative = inhibition) at 10uM": -25.4}
{"smiles": "CCOc1ccc(C(=O)OCCN(CC)CC)cc1.Cl", "hERG current change (%, negative = inhibition) at 10uM": -44.8}
{"smiles": "COc1cccc(CNc2nc(SC)ncc2CO)c1", "hERG current change (%, negative = inhibition) at 10uM": 14.5}
{"smiles": "CCCCN(CCCNC(=O)c1c(C)cc(=O)oc1C)c1ccccc1", "hERG current change (%, negative = inhibition) at 10uM": -64.4}
{"smiles": "COc1ccc(C(=O)Nc2nc3ccccc3[nH]2)cc1S(=O)(=O)N1CCOCC1", "hERG current change (%, negative = inhibition) at 10uM": -70.1}
{"smiles": "COc1ccc(C(=O)NC(C)CCc2ccccc2)c(OC)c1", "note": "(centres unmarked)", "hERG current change (%, negative = inhibition) at 10uM": -26.3}
{"smiles": "COc1ccc(S(=O)(=O)NC2CCCC2)cc1C(N)=O", "hERG current change (%, negative = inhibition) at 10uM": 4.15}
{"smiles": "CN=C(Nc1ccccc1OC)SC1CC(=O)N(c2ccc(C(=O)OC)cc2)C1=O", "note": "(centres unmarked)", "hERG current change (%, negative = inhibition) at 10uM": -12.5}
{"smiles": "O=C(NC1CC1)C1=C[C@H](c2ccc(C(F)(F)F)cc2)C[C@H](OCc2ccc(CO)cc2)O1", "hERG current change (%, negative = inhibition) at 10uM": -42.7}
{"smiles": "COc1ccc(NC(=O)N2CCC(c3ccccc3)C2)c(OC)c1", "note": "(centres unmarked)", "hERG current change (%, negative = inhibition) at 10uM": -1.5}
{"smiles": "Cc1ccc(C)c(NC(=O)CN(C)C(=O)c2ccc(Cl)nc2)c1", "hERG current change (%, negative = inhibition) at 10uM": -7.48}
{"smiles": "C#Cc1ccc([C@H]2C=C(C(=O)N3CCOCC3)O[C@@H](OCC)[C@@H]2CCCO)cc1", "hERG current change (%, negative = inhibition) at 10uM": 6.65}
{"smiles": "Cc1ccccc1-n1ncc2c1CC(C)(C)CC2NC(=O)CSc1ccncc1", "note": "(centres unmarked)", "hERG current change (%, negative = inhibition) at 10uM": -8.26}
{"smiles": "COc1cc(/C=N/n2c(C)nc3ccccc3c2=O)ccc1O", "hERG current change (%, negative = inhibition) at 10uM": 4.55}
{"smiles": "O=C(NC1CC(=O)N(c2ccc(F)cc2)C1)N1CCN(C(=O)c2ccco2)CC1", "note": "(centres unmarked)", "hERG current change (%, negative = inhibition) at 10uM": -63}
{"smiles": "CC(=O)N1CCN(C(=O)COc2ccc(Br)cc2)CC1", "hERG current change (%, negative = inhibition) at 10uM": -17.8}
